The results in this text go back to PubChem BioAssay (NCI).

About 83,000 compounds went through this panel and 20% of them were active in at least one assay; those are over-represented in the sample as a whole.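 Single-dose data. Exposure time 48 hours. Values below 10 considered active.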 Active and inactive are the calls of the source.

The assay concerns SW-620 colon. The assay is described as follows: NCI-60 one-dose screen, 48 h (100 = growth as untreated, 0 = no growth, -100 = all killed). Particulars: 10 µM. As for the experimental part: Growth inhibition of the SW-620 human tumor cell line is measured as a screen for anti-cancer activity. Cells are grown in 96 well plates and exposed to the test compound for 48 hours. Compounds are tested at a single concentration, which is 10^-5 M for most compounds. The reported endpoint is percent growth (GI% or GIPRCNT), where numbers from 0 - 100% represent growth inhibition, and numbers from -100% - 0 represent cell death. For example, a value of 40 represents 60% growth inhibition. A value of 0 means no net growth occurred over the course of the experiment. A value of -40 indicates 40% of cells at the beginning of the experiment died by the end of the experiment. A value of -100 means all cells are dead at the end of the experiment.
NCI-60 Human Tumor Cell Lines Screen was performed using the standard one-dose NCI protocol, which is described in more detail at https://dtp.cancer.gov/discovery_development/nci-60/default.htm.
Compounds with GIPRCNT values below 10 were considered active. Activity score was based on GIPRCNT using the following formula: […]
Score is 0 for GIPRCNT values of 100 or above, 50 for GIPRCNT values of 0, and 100 for GIPRCNT values of -100.
Take `O=C(/C=C/c1cc2ccccc2[nH]c1=O)c1ccc2c(c1)OCO2`: the growth is 99.6% (inactive).
The value for `CSc1nn(-c2ccccc2)c2ncnc(Oc3ccccc3)c12` was 104% (inactive); that for `COc1cc(OC)cc(-c2cncn2-c2ccc(-c3nc4cc(OC)cc(OC)c4s3)cc2)c1` was 48.2% (inactive).
As for `CC(=O)CSC(C)=O`, the growth was 101% (inactive).
On to `O=C(CNC(=O)OCc1ccccc1)NCC(=O)Oc1ccc([N+](=O)[O-])cc1`, for which the growth was 95.9% (inactive).
Regarding `O=C(Nc1ccc(Cl)c([N+](=O)[O-])c1)Nc1nc2ccccc2s1`, the growth was 99.4% (inactive).
To `CN1CCC(CNc2cc(C3(C(=O)Nc4cc(C(=O)Nc5ccc(Cl)c(C(F)(F)F)c5)ccc4F)CC3)ncn2)CC1` belongs -9.83% (active); to `C=C(Cl)[C@@](Cl)(CBr)CC[C@@H](Br)C(C)(C)Cl`, -61.7% (active); to `O=C(C[P+](c1ccccc1)(c1ccccc1)c1ccccc1)C[P+](c1ccccc1)(c1ccccc1)c1ccccc1`, -71.9% (active).
`NC(=O)CC1(c2ccccc2)CCCCC1`: the growth is 108% (inactive).
The value for `CC(C)(Cl)CCC1=C(Cl)C(=O)c2ccccc2C1=O` was 7.89% (active); that for `Cc1ccc(N=Nc2c(N)nc(N)[nH]c2=O)cc1C` was 102% (inactive).
As to `Cc1occc1-c1nnc(SCC(=O)c2ccc(NC(=O)CC(C)C)cc2)o1`, the growth was 108% (inactive).
In the case of `COc1ccc2c(c1)[n+]([O-])c(C#N)c(NC(=O)c1ccco1)[n+]2[O-]`, the growth was 108% (inactive).
In the case of `CC(=O)c1cc(Cl)ccc1O`, the growth is 95.9% (inactive).
The value for `O=C1Nc2ccc(Cl)cc2/C1=C\c1c(-c2ccc(Cl)cc2)nc2sc(C3CC3)nn12` was 80.8% (inactive).
To `COC(=O)C(C(C[N+](=O)[O-])c1ccccc1)=P(c1ccccc1)(c1ccccc1)c1ccccc1` (stereo not given) belongs 69.8% (inactive); to `CCCCCCCNc1nc(C=O)ncc1-c1ccc(C(F)(F)F)cc1`, 98% (inactive).
With `Cc1ccc(S(=O)(=O)Oc2ccc3c4c(c(=O)oc3c2)CCCCC4)cc1`, the growth is 30.2% (inactive).
To `CC(=O)c1nc2ccccc2n1CCN1CCN(C)CC1` belongs 29.6% (inactive); to `Cc1ccc(CC#N)cc1C`, 109% (inactive).
Turning to `CCCCC(CCCCCC(CCCC)NCc1ccc2c(c1)OCO2)NCc1ccc2c(c1)OCO2` (stereo not given), the growth was -100% (active).
On to `Nc1c(C(=O)Nc2cccc(Br)c2)sc2nc3c(cc12)C(O)CCC3` (stereo not given), for which the growth was 36.4% (inactive).
Take `O=C(Nc1cccc(-n2cc(-c3ccncc3)c(-c3ccc(O)c(Cl)c3)n2)c1)Nc1ccc(Cl)c(Cl)c1`: the growth was 6.85% (active).
As to `COc1cccc(C(=O)Nc2ccc(CN3CCc4nc5cc(OC)c(OC)cc5cc43)cc2)c1`, the growth was 59% (inactive).
Turning to `Cc1cc(C)c(CCc2cc(C)c(C)cc2C)cc1C`, the growth is 105% (inactive).
With `O=C1OCC2=C1C(c1cccc(Br)c1)c1cc3c(cc1N2CCO)CCC3` (stereo not given), the growth is 17.5% (inactive).
With `CCN(CC)CCNc1ccc(CO)c2oc3cc(Cl)ccc3c(=O)c12`, the growth was 71.3% (inactive).
Consider `O=C(NC(Cc1ccc(O)cc1)C(=O)N=Nc1c(O)[nH]c2ccccc12)c1ccccc1` (stereo not given), for which the growth is 96.4% (inactive).
In the case of `COc1ccc(Cn2c(C(N)=O)cc3c2-c2nc(N)ncc2CCC3)cc1`, the growth was 91.3% (inactive).
To `c1ccc(C(NC2CC3CCC2C3)c2ccccc2)cc1` (stereo not given) belongs 106% (inactive); to `N#CCCN(NC(=O)OCc1ccccc1)C(=O)OCc1ccccc1`, 102% (inactive).
To `Oc1[nH]c2ccc(Cl)cc2c1/C=c1/ccc2c(c1)N=C(c1cccs1)N=2` belongs 85.9% (inactive); to `O=[N+]([O-])c1cccc(N=Cc2ccc3c(c2)OCO3)c1`, 108% (inactive).
The value for `Cc1ccc2oc3nc(C)c(C(=O)NCc4ccccc4)cc3c(=O)c2c1` was 77.5% (inactive).
Turning to `CCCCCCCC(C)NCCO` (stereo not given), the growth is 106% (inactive).
The value for `COc1ccc(/C=C/C(C)=N/OCC(=O)O)cc1` was 107% (inactive); that for `O=C1/C(=C/c2ccc(Cl)cc2)SC(=Nc2ccc(Cl)cc2)N1Cc1nc2ccccc2[nH]1` was 74.9% (inactive).
To `CCN(CC)CCCOCCCNc1cc(OC)cc2cccnc12` belongs 99.9% (inactive).
With `CC12O[C@H](C[C@@H](OC(=O)c3ccccc3)[C@H]1O)n1c3ccccc3c3c4c(c5c6ccccc6n2c5c31)C(=O)NC4=O`, the growth is 60.2% (inactive).
